Holding throughout (assay): yeast three-hybrid, YBZ-1, SC-Leu-His + 0.5 mM 3-AT, 4 days
Holding throughout (conditions): tags: N-Gal4 AD-HA kept; label: inside an RPR1-promoter hybrid RNA with tandem MS2 sites; ssRNA

The target in one assay is PUM1 PUF domain R4-LRC (Homo sapiens, UniProt Q14671 828-1176, N971L;H972R;Q975C). An outline of the steps:
(§1)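 Pumilio-1 PUF domain libraries, randomized at the three base-contacting residues of each repeat, were co-expressed with matching RNA elements from a centromeric plasmid in strain YBZ-1, which carries a LexA–MS2 coat fusion and a HIS3 reporter. Transformants grew for four days on SC-Leu (input) or on SC-Leu-His + 0.5 mM 3-AT (selection), and the repeat regions were PCR-amplified and Illumina-sequenced. The interaction score is the log change in variant frequency from input to selection. That logarithm is base 2, with a pseudocount of 1 where a variant was absent.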

For the next assay, the target named is PUM1 PUF domain R8-IYR (Homo sapiens, UniProt Q14671 828-1176, N1122I;Q1126R). A digest of the protocol: as §1
A further assay deals with PUM1 PUF domain R5-RFC (Homo sapiens, UniProt Q14671 828-1176, C1007R;R1008F;Q1011C). An outline of the steps:
as §1

A further assay has as its target T1, PUM1 PUF domain R6-RFV (Homo sapiens, UniProt Q14671 828-1176, N1043R;Y1044F;Q1047V).
T1 sequence: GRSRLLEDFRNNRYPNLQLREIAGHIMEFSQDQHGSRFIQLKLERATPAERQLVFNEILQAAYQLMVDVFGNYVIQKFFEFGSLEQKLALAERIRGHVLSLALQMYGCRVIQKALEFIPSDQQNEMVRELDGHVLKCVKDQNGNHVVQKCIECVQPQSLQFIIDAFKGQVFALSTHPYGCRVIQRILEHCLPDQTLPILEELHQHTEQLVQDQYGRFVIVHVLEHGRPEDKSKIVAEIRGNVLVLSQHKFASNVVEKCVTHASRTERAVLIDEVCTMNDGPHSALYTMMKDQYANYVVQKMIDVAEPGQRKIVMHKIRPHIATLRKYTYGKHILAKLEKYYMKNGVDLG
A digest of the protocol: as §1

The target of another assay is PUM1 PUF domain R3-CNE (Homo sapiens, UniProt Q14671 828-1176, R936N;Q939E). An outline of the steps: as §1
A further assay concerns the target PUM1 PUF domain R4-PFG (Homo sapiens, UniProt Q14671 828-1176, N971P;H972F;Q975G). An outline of the steps: as §1
Another assay addresses PUM1 PUF domain R4-EYR (Homo sapiens, UniProt Q14671 828-1176, N971E;H972Y;Q975R). An outline of the steps: as §1
A further assay concerns the target PUM1 PUF domain R3-TQE (Homo sapiens, UniProt Q14671 828-1176, C935T;R936Q;Q939E). An outline of the steps: as §1
The target of the next assay is PUM1 PUF domain R7-RSC (Homo sapiens, UniProt Q14671 828-1176, S1079R;N1080S;E1083C). An outline of the steps:
as §1

A further assay addresses PUM1 PUF domain R5-KRH (Homo sapiens, UniProt Q14671 828-1176, C1007K;Q1011H). An outline of the steps: as §1

For “GGCUAGAACUAGUGGAUCCCCCGGCGCCCGGCGGCUCGAGCCCGGGUAAGUGUAAAUAGUCUGCAUGCCGCCGGGCGCCAUGCCUGCAGGUCGACUCUAGAAAACAUG”, the binding signal with PUM1 PUF domain R4-LRC was 4.01 log2 enrichment (interaction score); with PUM1 PUF domain R8-IYR it was 4.7 log2 enrichment (interaction score); with PUM1 PUF domain R5-RFC, 3.35 log2 enrichment (interaction score); in the assay with PUM1 PUF domain R6-RFV, 3.56 log2 enrichment (interaction score); with PUM1 PUF domain R3-CNE, 2.27 log2 enrichment (interaction score); with PUM1 PUF domain R4-PFG, 6.55 log2 enrichment (interaction score).

Consider “GGCUAGAACUAGUGGAUCCCCCGGCGCCCGGCGGCUCGAGCCCGGGUAAGCGUAAAUAGUCUGCAUGCCGCCGGGCGCCAUGCCUGCAGGUCGACUCUAGAAAACAUG”, for which, in the assay with PUM1 PUF domain R8-IYR, the binding signal was 6.47 log2 enrichment (interaction score).

With “GGCUAGAACUAGUGGAUCCCCCGGCGCCCGGCGGCUCGAGCCCGGGUAAGUGUACAUAGUCUGCAUGCCGCCGGGCGCCAUGCCUGCAGGUCGACUCUAGAAAACAUG”, the binding signal is 6.74 log2 enrichment (interaction score) with PUM1 PUF domain R4-PFG and 1.63 log2 enrichment (interaction score) in the assay with PUM1 PUF domain R4-EYR.

As to “GGCUAGAACUAGUGGAUCCCCCGGCGCCCGGCGGCUCGAGCCCGGGUAAGUGUAAGUAGUCUGCAUGCCGCCGGGCGCCAUGCCUGCAGGUCGACUCUAGAAAACAUG”, the binding signal with PUM1 PUF domain R3-CNE is 3.08 log2 enrichment (interaction score); in the assay with PUM1 PUF domain R3-TQE, 2.29 log2 enrichment (interaction score).

For the sequence “GGCUAGAACUAGUGGAUCCCCCGGCGCCCGGCGGCUCGAGCCCGGGUAAGUCUAAAUAGUCUGCAUGCCGCCGGGCGCCAUGCCUGCAGGUCGACUCUAGAAAACAUG”, the binding signal with PUM1 PUF domain R7-RSC was 2.75 log2 enrichment (interaction score).

On to “GGCUAGAACUAGUGGAUCCCCCGGCGCCCGGCGGCUCGAGCCCGGGUAAGUGUCAAUAGUCUGCAUGCCGCCGGGCGCCAUGCCUGCAGGUCGACUCUAGAAAACAUG”, for which the figures for the binding signal with PUM1 PUF domain R5-KRH and with PUM1 PUF domain R5-RFC were 4.38 log2 enrichment (interaction score) and 5.11 log2 enrichment (interaction score), respectively.

As to “GGCUAGAACUAGUGGAUCCCCCGGCGCCCGGCGGCUCGAGCCCGGGUAAGUGUAUAUAGUCUGCAUGCCGCCGGGCGCCAUGCCUGCAGGUCGACUCUAGAAAACAUG”, the binding signal with PUM1 PUF domain R4-PFG was 7.12 log2 enrichment (interaction score); with PUM1 PUF domain R4-EYR, 3.63 log2 enrichment (interaction score).
